Structures are written as SMILES. About 83,000 compounds went through this panel and 20% of them were active in at least one assay; those are over-represented in the sample as a whole.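 The endpoint reported here, percent growth, reads 100 for growth as untreated, 0 for no net growth and -100 for all cells dead.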 A number with no mark means an inactive call. The source made the active and inactive calls. The calls were made as follows: active = growth percent below 10; inactive = the rest.

Common to all, as to assay: NCI-60 one-dose screen, 48 h (100 = growth as untreated, 0 = no growth, -100 = all killed)
Holding throughout (settings): 10 µM unless noted

Test [1] deals with SK-MEL-2 melanoma.
Test [2] relates to EKVX NSCLC.
In test [3] the test system is SN12C renal.
Test [4] concerns UO-31 renal.
Test [5] concerns ACHN renal.
Test [6] deals with A498 renal.
In test [7] the test system is CCRF-CEM leukemia.
Test [8] deals with MOLT-4 leukemia.
Test [9] relates to SR leukemia.
Test [10] relates to RPMI-8226 leukemia.
Test [11] has as its system OVCAR-8 ovarian.
Test [12] has as its system OVCAR-5 ovarian.
Test [13] concerns OVCAR-4 ovarian.
The test system of test [14] is SK-OV-3 ovarian.
Test [15] has as its system IGROV1 ovarian.
The test system of test [16] is OVCAR-3 ovarian.
Test [17] deals with HS 578T breast.
Test [18] has as its system NCI/ADR-RES ovarian.

As for `Nc1nc(Cl)c2c(C(F)(F)F)cn(CC3CCNCC3)c2n1`, the growth is 87.9% in [1]; 88.8% in test [2]; 85.7% in test [3]; 91.6% in test [4]; 104% in [5]; 107% in [6]. The growth is 51.9% in [7]; 45.8% in [8]; -38.7% (active) in test [9]; 83.7% in test [10]; -16.3% (active) in test [11]; 110% in test [12]. In addition, the growth in [13] is 101%; in [14], 107%; in [15], -62.8% (active); in [16], 94.7%; in test [17] it was 88.7%; in [18], 109%.
Take `COc1ccc(/C(=C/c2cc(OC)c(OC)c(OC)c2)[N+](=O)[O-])cc1`: the growth is -13.2% (active) in test [1]; 27.9% in test [2]; 5.64% (active) in test [3]; -69.1% (active) in test [4]; -74% (active) in test [5]; -7.93% (active) in test [7]. Besides, the growth in test [8] is 0.326% (active); in [9], -11.2% (active); in test [10], -18.6% (active); in test [11] it was 13.4%; in test [12] it was 98.6%; in test [13] it was 37.3%. For the same molecule, the growth was 91% in test [14]; -4.79% (active) in test [15]; -54.3% (active) in [16]; 97.9% in test [17]; 33.8% in [18].
Consider `c1ccc(-c2nc3sc(C(c4ccccc4)c4ccccc4)nn3c2-c2ccccc2)cc1`, for which the growth is 81.3% in test [1]; 89.8% in [2]; 93.8% in test [3]; 90.8% in test [4]; 97.5% in test [5]; 87.6% in test [6]. For the same molecule, the growth is 100% in test [7]; 107% in [8]; 80.6% in test [9]; 108% in test [10]; 104% in test [11]; 103% in test [12]. For the same molecule, the growth was 103% in test [13]; 94.7% in [14]; 86.4% in test [15]; 100% in test [16]; 106% in test [17]; 95.3% in test [18].
As to `O=c1nc(N2CCOCC2)oc2c(-c3cccc4ccccc34)cccc12`, the growth in [1] was 100%; in test [2], 81.1%; in test [3] it was 82.3%; in test [4], 53.4%; in [5], 81.6%; in test [6] it was 8.01% (active). Also, the growth in test [7] is 91.5%; in [8] it was 93.1%; in test [9], 72.9%; in test [10] it was 96.1%; in test [11], 85.2%; in test [12], 89.2%. For the same molecule, the growth is 97.1% in test [13]; 90% in [14]; 75.4% in [15]; 83.8% in [17]; 83.7% in test [18].
For the molecule `COc1ccc2c(c1)nnn1c3ncccc3c(N=O)c21`, the growth in test [1] was -65.9% (active); in test [2] it was 15%; in [3], -80.4% (active); in [4], -99.3% (active); in [5], -30.8% (active); in [6] it was 31.9%. Also, the growth in [7] is -22.8% (active); in [8], -55.6% (active); in test [10], -56.2% (active); in test [11] it was -30.3% (active); in test [12], -0.558% (active); in [13], 9.93% (active). Besides, the growth in test [14] was 9.38% (active); in [17], -29.7% (active); in [18] it was -8.17% (active).
With `Nc1ncnc2c1c(-c1ccc(Oc3ccccc3)cc1)nn2C[C@H]1SSC[C@H]1O`, the growth in test [1] is -75.1% (active); in test [2], 6.97% (active); in test [3] it was 20.7%; in test [4] it was -3.37% (active); in [5], 10.3%; in test [6], 18.9%. The growth in test [7] was 11.1%; in [8], -2.47% (active); in [9], -40% (active); in [10] it was 42.8%; in test [11] it was 20.5%; in test [12], 64.1%. The growth in test [13] was 25.6%; in test [14], -20.8% (active); in [15] it was -26.5% (active); in test [16], -9.53% (active); in test [17], 21.6%; in test [18], 22.4%.
Consider `Cc1ccc(-c2cn3cc([N+](=O)[O-])ccc3n2)cc1`, for which the growth was 71.5% in test [1]; 67.4% in test [2]; 75.3% in test [3]; 57.2% in [4]; 73.4% in [5]; 57.6% in [6]. Also, the growth in test [7] was 52.6%; in [8], 57.6%; in test [9], 75.5%; in test [10], 72.6%; in [11] it was 76.7%; in test [12] it was 109%. Also, the growth in test [13] is 78.1%; in test [14], 102%; in [15], 71%; in test [16], 101%; in test [17], 97.1%; in [18], 83.4%.
`CN(C)CCNc1nc2ccccc2c2c(=O)c3ccccc3sc12`: the growth in [1] is -11% (active); in test [2], 30.7%; in test [3] it was 32.1%; in test [4], 12.6%; in test [5], 7.03% (active); in [6], -2.07% (active). Besides, the growth in [7] was 6.74% (active); in [8], -4.55% (active); in test [9], -18.1% (active); in [10], -8.02% (active); in [11] it was 14.6%; in test [12], 46%. Besides, the growth in test [13] is 38.4%; in test [14], 31.5%; in [15] it was 28.5%; in test [16], 31.2%; in [17], 30.3%; in [18], 20.9%.
In the case of `c1ccc2c(c1)Oc1cccnc1-n1nccc1-2`, the growth was 121% in [1]; 104% in test [2]; 101% in test [3]; 101% in [4]; 99.7% in test [5]; 87.2% in test [6]. For the same molecule, the growth was 104% in test [7]; 109% in test [8]; 94.2% in test [9]; 96.9% in test [10]; 99.6% in [11]; 107% in test [12]. The growth in test [13] was 110%; in test [14], 104%; in [15], 104%; in test [16], 108%; in test [17] it was 90.1%; in test [18], 100%.

Source of the values: PubChem BioAssay (NCI).
